Test results as given in PubChem BioAssay (NCATS).
Records with an inconclusive call do not appear. The source made the active and inactive calls. Calls come from the whole dose curve; as a rule, active = well fitted inhibition curve with a large enough effect; inconclusive = small, poorly fitted or top-dose-only effect; inactive = flat fitted curve, though single readings scatter.

Assays:
Test in all cases: qHTS profiling for inhibitors of Plasmodium falciparum proliferation (AID 504749); note: nearly all actives have a fitted effect of over 60% in size
Conditions in all cases: P. falciparum in erythrocytes, SYBR Green DNA, 72 h; series mostly up to 28.7 µM
[1] = system: CP247
Outline: (§1)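 Fluorescence of SYBR Green-bound parasite DNA, read at 485/535 nm, served as the growth measure. Infected erythrocytes were cultured with compound 72 h; artemisinin (0.29 uM) and DMSO wells defined the normalization range.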

[2] = system: CP250
Outline: as §1

[3] = system: CP252
Outline: as §1

[4] = system: CP260
Outline: as §1

[5] = system: CP262
Outline: as §1

[6] = system: CP266
Outline: as §1

[7] = system: CP268
Outline: as §1

[8] = system: CP256
Outline: as §1

[9] = system: CP269
Outline: as §1

[10] = system: CP265
Outline: as §1

Measured: Potency
Potency is the fitted concentration of half-maximal effect.

CNCCCC1c2ccccc2C=Cc2ccccc21
not listed: [8] | [9] | [10]
inactive: all other assays above

c1ccc(CN(CC2=NCCN2)c2ccccc2)cc1
inactive: [1] | [3] | [8] | [5] | [6] | [9]

COCCOC(=O)C1=C(C)NC(C)=C(C(=O)OC/C=C/c2ccccc2)C1c1cccc([N+](=O)[O-])c1 (stereo not drawn)
inactive: [6]

C[C@]12C[C@H](O)[C@H]3[C@@H](CCC4=CC(=O)CC[C@@]43C)[C@@H]1CC[C@@H]2C(=O)CO
inactive: [4] | [5] | [6] | [7] | [9]

NC(=O)N/N=C/c1ccc([N+](=O)[O-])o1
inactive: [6]
active: [4] 10 µM | [10] 8.91 µM

CN1CCC[C@@H]1Cc1c[nH]c2ccc(CCS(=O)(=O)c3ccccc3)cc12
inactive: [3] | [5] | [6] | [9]

CC(CN1c2ccccc2Sc2ccccc21)N(C)C (stereo not drawn)
not listed: [4] | [10]
inactive: all other assays above

CC(C)(C)NCC(O)COc1ccc(NC(=O)NC2CCCCC2)cc1 (stereo not drawn)
not listed: [1]
inactive: all other assays above

CC(C)(C)C(=O)C(Oc1ccc(Cl)cc1)n1ccnc1 (stereo not drawn)
inactive: [8] | [5] | [6]

CNCCC(Oc1ccc(C(F)(F)F)cc1)c1ccccc1 (stereo not drawn)
inactive: [5] | [6]
